Laboratory results reported in PubChem BioAssay (NCI).
About 83,000 compounds went through this panel and 20% of them were active in at least one assay; those are over-represented in the sample as a whole.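 Values shown are percent growth following 48 h exposure of cells in 96-well plates to a single concentration of compound; below 10 was considered active.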 Values without a mark were called inactive. Calls of active or inactive are those of the source.

Key:
Experiment in all cases: NCI-60 one-dose screen, 48 h (100 = growth as untreated, 0 = no growth, -100 = all killed)
Settings in all cases: 10 µM unless noted
[1] = system: T-47D breast
[2] = system: BT-549 breast
[3] = system: MDA-MB-435 melanoma
[4] = system: SW-620 colon
[5] = system: MCF7 breast
[6] = system: HCT-116 colon
[7] = system: HCC-2998 colon
[8] = system: KM12 colon

| SMILES | growth [1] | growth [2] | growth [3] | growth [4] | growth [5] | growth [6] | growth [7] | growth [8] |
| --- | --- | --- | --- | --- | --- | --- | --- | --- |
| CCC(C)Nc1ccc(N)cc1 (stereo not given) | 16.2% | 31.7% | 12.7% | 29.9% | 3.94% (active) | -34.8% (active) | 28.4% | 8.28% (active) |
| CN(C)CC/C=C1\c2ccccc2Sc2ccc(Cl)cc21 | 70.7% | 86.5% | 36.2% | 81.5% | 62.3% | 36.5% | 27.4% | 69.3% |
| CCN(CC)c1ccc(C2CC(c3cc(OC)c(OC)c(OC)c3)=NN2)cc1 (stereo not given) | 29.9% | -2.69% (active) | 21.6% | 18.4% | 6.88% (active) | 9.61% (active) | 21.2% | 11.1% |
| CCOC(=O)CSc1nnc(-c2cc3c([nH]c4ccccc43)c(-c3cccc(O)c3)n2)n1-c1ccc(C)cc1 | -5.32% (active) | 101% | 16.4% | 67.1% | 35.3% | 50% | 83.7% | 76.3% |
| CSc1ccc(C(=O)C[n+]2cccc(C)c2)cc1 | 90.6% | 104% | 104% | 102% | 97.2% | 101% | 115% | 100% |
| [2H]c1nc(Nc2ncc(F)c(-c3cc(F)c4nc(C)n(C(C)C)c4c3)n2)c([2H])c([2H])c1CN1CCN(CC)CC1 | 71.8% | 55.4% | 51.9% | 33.8% | 25.9% | 20.6% | 64.1% | 31.9% |
| CCC1S/C(=N\N=C(/C)c2ccco2)N(c2ccccc2)C1=O (stereo not given) | 107% | 106% | 92.7% | 119% | 81% | 68.6% | 112% | 86.1% |
| CCCCCCCCCCCCCCCCNc1ccccc1 | 88.6% | 71.7% | 111% | 108% | 90.1% | 101% | 105% | 88.7% |
| COC1OCC(OS(=O)(=O)c2ccc(C)cc2)C(OC(=O)c2ccccc2)C1OC(=O)c1ccccc1 (stereo not given) | 44.4% | 39.1% | -5.87% (active) | 19.5% | 22.6% | 32.4% | 56.9% | 30.7% |
| COc1cc(Nc2ncccc2C(=O)Nc2nc3ccc(F)cc3s2)cc(OC)c1OC | 36.2% | 89.3% | 21% | 96.8% | 94.9% | 13.8% | 84.7% | 78.9% |
| COc1cc(NC(C)CCCN2C(=O)c3ccccc3C2=O)c2nc(C)ccc2c1OC (stereo not given) | 95.1% | 103% | 111% | 97.3% | 90.6% | 85.4% | 95.4% | 107% |
| CCOC(=O)c1noc2c1CCc1cn(Cc3cc(OC)cc(OC)c3)cc1-2 | 94.7% | 91.5% | 103% | 103% | 94.9% | 92.3% | 88.9% | 100% |
| Cc1c(NC(=O)c2sc3nc4c(cc3c2N)CN(Cc2ccccc2)CC4)cccc1C(F)(F)F | 48.9% | 49.2% | 13.1% | 19.3% | 16.4% | 19.5% | 64.7% | 27% |
| CC(C)NCC(O)COc1ccc(CC(N)=O)cc1 (stereo not given) | 98.9% | 96.7% | 107% | 100% | 98.1% | 99.2% | 106% | 106% |
| CCN(CC)C(=O)C1CCN(C(=O)c2ccccc2)CC1 | 98.4% | 93.8% | 104% | 101% | 96.6% | 99.2% | 106% | 101% |
| CC(C)(C)C(=O)Nc1nc2c(s1)CCc1ccn(S(=O)(=O)c3ccccc3)c1-2 | 66.6% | 94.5% | 108% | 101% | 85.9% | 78.7% | 100% | 89.8% |
| Clc1ccc2c(NCCNc3nc(Cl)nc4ccccc34)ccnc2c1 | -63.6% (active) | -65.6% (active) | -89.4% (active) | -77.1% (active) | -63.8% (active) | -96.7% (active) | -64.1% (active) | -76.5% (active) |
| Cc1ccc2[nH]c3nc4cccnc4c(C)c3c2c1 | 14.2% | 68.6% | 108% | 91.6% | 1.4% (active) | 91.9% | 92.7% | 72.8% |
| CCCCCCCC(=O)SCC/C=C/[C@@H]1CC(=O)NCc2nc(cs2)C2=N[C@@](C)(CS2)C(=O)N[C@@H](C(C)C)C(=O)N1 | -25.6% (active) | 40.1% | 6.04% (active) | 26.9% | 13.2% | -30.3% (active) | -6.96% (active) | 8.82% (active) |
| CC(C(=O)O)N1C(N)=NNC1c1ccccc1O (stereo not given) | 59.7% | 104% | 104% | 95.7% | 80.4% | 87.4% | 92.7% | 93.9% |
| Cc1cc(C)c(O)c(C(=O)CC(Br)C(=O)O)c1 (stereo not given) | 92.9% | 97.6% | 102% | 116% | 66.6% | 99.3% | 93.3% | 97.9% |
| O=C(Nc1ccccc1Cl)c1c[nH]c(=O)c(-c2ccc(N3CCCOC4(CC4)C3)cc2)c1 | 31.5% | 56.3% | 56.4% | 78.1% | 40% | 42.4% | 67.5% | 74.3% |
| O=C(NCCNc1nccc(-c2c(-c3cccc(O)c3)nc3sccn23)n1)c1ccccc1O | 61.8% | 45.7% | 14.3% | 77.9% | 37% | 25.9% | 81% | 46.7% |
| O=c1c2ccccc2sc2c(NCCN3CCOCC3)nc3ccccc3c12 | 52.2% | 73.7% | 70.1% | 18% | 43.7% | 42.5% | 54.2% | 30% |
| Cc1c(Cl)ccc2c(C(=O)Cl)cc(-c3ccccc3)nc12 | 90.9% | 94.8% | 98.3% | 97.5% | 87.6% | 102% | 109% | 102% |
| CC1=C2C(=C[C@@](C)(CO)[C@@H]2OC(=O)N(C)CCN(C)C(=O)OC(C)(C)C)C(=O)[C@](C)(O)C12CC2 | 45.2% | 56.8% | 72.6% | 71.3% | 34.8% | 15.9% | 75.8% | 74% |
| Nc1n[nH]c2cccc(C#Cc3cccc(NC(=O)c4cccc(C(F)(F)F)c4)c3)c12 | 25.3% | 46.2% | 30.1% | 46.1% | 39.9% | 9.05% (active) | 26.2% | 38.5% |
| CCCCCCCCN(CCCCCCCC)CC(O)c1cc(-c2ccccc2)nc2ccc(OC)cc12 (stereo not given) | 77% | 78.8% | 60.1% | 23.6% | 67% | 8.32% (active) | 101% | 82.9% |
| COc1ccc(C(=O)NC(=O)Nc2ccc3c(c2)NC(=O)/C3=C\c2[nH]c(C)c(C(=O)O)c2C)c(F)c1 | 58.5% | 21.7% | 66.4% | 55% | 74.8% | 59.6% | 46.6% | 26.3% |
| Cc1ccn2cc(Cc3cc(=O)oc4c3ccc3ccccc34)c(=O)nc2c1 | 85.8% | 99.5% | 104% | 103% | 93.8% | 101% | 100% | 101% |
